Data from PubChem BioAssay (NCATS).
A number with no mark means an inactive call. Results filed as inconclusive are left out. Entries that show only a call come without a potency. Calls of active or inactive are those of the source. The call rests on the fitted dose curve; in most records, active means well fitted curve in the direction sought with a large enough effect; inconclusive means small, poorly fitted or top-dose-only effect, or another doubt; inactive means no such curve, though single readings can be large; an effect the other way counts as inactive or inconclusive. *1 amine or outer side, *2 acyl side, *3 side chain or, on linkers, in order; H or OH if unused. Where a SMILES comes first, the peptide text is derived from it. [ ]: non-standard residue; d: D form. X13 = O=C(C(CC(O)CO)O[*:1])[*:2]; NMeV = CN[CH](C(=O)O)C(C)C; NMeA = CN[CH](C)C(=O)O; βAla = NCCC(=O)O

Assays:
[1] = biological target: Glutathione peroxidase 1 (Homo sapiens) (UniProt P07203); assay: Primary qHTS Assay for Inhibitors of Recombinant Selenoprotein Glutathione Peroxidase 1 (GPX1) (AID 1845191); further: nearly all actives have a fitted effect of over 65% in size
How it was run: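 GR-coupled readout: NADPH consumption tracked by fluorescence, ex 340/em 450 nm, at t=0 and after 15 min at RT. Final mix 10 nM GPX1, 1 mM GSH, 0.5 mM CHP, 0.5 mM NADPH, 100 nM GR, 0.01% BSA, following 30 min enzyme–compound preincubation.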

[2] = biological target: Phospholipid hydroperoxide glutathione peroxidase GPX4 (Homo sapiens) (UniProt P36969); assay: Primary qHTS Assay for Inhibitors of Recombinant Selenoprotein Glutathione Peroxidase 4 (GPX4) (AID 1845192); further: nearly all actives have a fitted effect of over 65% in size; on activity change, negative = inhibition: series mostly up to about 50 µM
How it was run: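 Steps: GPX4 plus compound, 30 min RT; add GR/GSH/NADPH master mix; start with cumene hydroperoxide; read 340/450 nm fluorescence at 0 and 15 min. Finals were 200 nM GPX4, 1 mM GSH, 0.5 mM CHP, 0.5 mM NADPH, 100 nM GR.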

[3] = biological target: Luciferin 4-monooxygenase (Photinus pyralis) (UniProt P08659); assay: Primary firefly luciferase (FLuc) qHTS assay for identification of artifact compounds. (AID 1845220); further: nearly all actives have a fitted effect of over 60% in size; on activity change, negative = inhibition: series mostly up to about 54 µM
How it was run: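 D-luciferin and ATP (10 uM each, final) in Tris acetate buffer pH 7.6 were incubated with compounds for 15 min at room temperature. The reaction was started with 10 nM Photinus pyralis luciferase and luminescence read after 5 min. Percent inhibition was fitted to a 4-parameter Hill equation.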

[4] = Primary fluorescence-based thiol-reactive (MSTI) qHTS assay for identification of artifact compounds. (AID 1845221); further: nearly all actives have a fitted effect of over 65% in size; further: potency means the concentration at half of the fitted maximal effect;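 on activity change, negative = thiol reactive: series mostly up to about 54 µM; thiol-reactive compounds lower the probe fluorescence signal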
How it was run: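 Reactivity toward the thiol probe MSTI (4 uM) is scored by fluorescence at Ex/Em 525/598 nm after 1 h at room temperature. Acetyl-MSTI and MSTI define the activity scale.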

[5] = test system: Nanoluciferase (engineered Oplophorus gracilirostris luciferase); assay: Primary Nanoluciferase (NLuc) qHTS assay for identification of artifact compounds. (AID 1845222); further: series mostly up to about 54 µM
How it was run: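 Diluted conditioned medium from NLuc-expressing S16 cells treated with compounds for 15 min at room temperature, then Nano-Glo substrate added; luminescence read after 5 min. Percent inhibition versus no-enzyme and DMSO controls fitted to 4-parameter Hill equation.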

[6] = Primary redox qHTS assay for identification of artifact compounds. (AID 1845223)
How it was run: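 Redox-cycling detection via DTT (250 uM final) oxidation coupled to Amplex Red (25 uM)/HRP (250 mU/mL) in HBSS. 15 min preincubation plus 30 min after DTT, room temperature. Ex/Em 525/598 nm; 4-parameter Hill fit against DMSO and 10 uM DA3003.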

Sequence of Phospholipid hydroperoxide glutathione peroxidase GPX4 (Homo sapiens) (P36969 whole entry, looked up): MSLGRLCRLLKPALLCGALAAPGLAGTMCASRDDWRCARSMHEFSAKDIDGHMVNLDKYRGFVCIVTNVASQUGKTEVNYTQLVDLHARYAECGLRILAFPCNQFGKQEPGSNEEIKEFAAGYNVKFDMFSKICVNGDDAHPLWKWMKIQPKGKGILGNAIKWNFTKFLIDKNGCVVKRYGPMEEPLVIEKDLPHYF
Sequence of Glutathione peroxidase 1 (Homo sapiens) (P07203 whole entry, looked up): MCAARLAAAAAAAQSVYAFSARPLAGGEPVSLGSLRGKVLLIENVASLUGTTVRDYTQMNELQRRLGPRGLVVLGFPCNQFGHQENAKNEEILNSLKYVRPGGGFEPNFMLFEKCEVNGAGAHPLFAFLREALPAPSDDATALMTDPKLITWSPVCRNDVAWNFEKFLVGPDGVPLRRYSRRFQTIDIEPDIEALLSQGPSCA

Row | SMILES | Potency [1] | Potency [2] | Potency [3] | Potency [4] | Potency [5] | Potency [6] | activity change, negative = inhibition [3] | activity change, negative = thiol reactive [4] | activity, negative = inhibition [5] | redox activity (% of DA3003) [6]
1 | COC(=O)C1=COC(O[C@@H]2O[C@H](COC(=O)/C=C/c3ccc(O)cc3)[C@@H](O)[C@H](O)[C@H]2O)C2C(CO)=CCC12 (some centres not stated) | inactive | inactive | inactive | inactive | inactive | inactive | – | – | – | –
2 | O=C(O)CCc1cccc(O)c1O[C@@H]1O[C@H](CO)[C@@H](O)[C@H](O)[C@H]1O | inactive | inactive | inactive | 14.7 µM (active) | inactive | inactive | – | – | – | –
3 | CSCC1OC(n2cnc3c(N)ncnc32)C(O)C1O (configuration not stated) | inactive | inactive | inactive | inactive | inactive | inactive | – | – | – | –
4 | C=C1C(O)CC2C(C(=O)O)=COC(O[C@@H]3O[C@H](COC(=O)c4ccc(O)cc4)[C@@H](O)[C@H](O)[C@H]3O)C12 (some centres not stated) | inactive | inactive | inactive | 5.19 µM (active) | inactive | inactive | – | – | – | –
5 | CC(CCc1ccc(O)cc1)O[C@@H]1O[C@H](CO[C@@H]2OC(CO)[C@H](O)[C@H]2O)[C@@H](O)[C@H](O)[C@H]1O (some centres not stated) | inactive | inactive | inactive | inactive | inactive | inactive | – | – | – | –
6 | C=C1CCC2[C@](C)(CCC[C@]2(C)C(=O)O)[C@H]1CC/C(C)=C/C(=O)OC (some centres not stated) | inactive | inactive | inactive | inactive | inactive | inactive | – | – | – | –
7 | C/C=C(\C)C(=O)OC1C2(O)CC3=C4CC(=O)OC(c5ccoc5)C4(C)CCC3C(C)(C2=O)C(C(OC(C)=O)C(=O)OC)C1(C)C (configuration not stated) | inactive | inactive | inactive | inactive | inactive | inactive | – | – | – | –
8 | C[C@H]1[C@H](C)C[C@@H](C(=O)O)C2CC[C@]3(C)C(=CC[C@@H]4[C@@]5(C)CC[C@H](O)C(C)(C)[C@@H]5CC[C@]43C)[C@@H]21 (some centres not stated) | inactive | inactive | inactive | inactive | inactive | inactive | – | – | – | –
9 | OC[C@H]1O[C@@H](OCCc2ccccc2)[C@H](O[C@@H]2OC[C@@H](O)[C@H](O)[C@H]2O)[C@@H](O)[C@@H]1O | inactive | inactive | inactive | 4.12 µM (active) | inactive | inactive | – | – | – | –
10 | Cc1ncc([N+](=O)[O-])n1C[C@H](O)CN1CCOCC1 | inactive | inactive | inactive | inactive | inactive | inactive | – | – | – | –
11 | COC(=O)CCC1(C)C(C(C)(C)O)C(O)CC2(C)Oc3c(C)c4c(c(OC)c3CC21)C(=O)OC4 (configuration not stated) | inactive | inactive | inactive | inactive | inactive | inactive | – | – | – | –
12 | CC1=C2CC3C(CCC3(C)O)C(C)(O)CC2OC1=O (configuration not stated) | inactive | inactive | inactive | 23.8 µM (active) | inactive | inactive | – | – | – | –
13 | O=C(O)CCc1cc2ccoc2cc1O[C@@H]1O[C@H](CO)[C@@H](O)[C@H](O)[C@H]1O | inactive | inactive | inactive | inactive | inactive | inactive | – | – | – | –
14 | C[C@@H]1[C@H](O)[C@@H]2OC(=O)C3=C2[C@H](CCC3)[C@@]12C[C@@H](c1ccoc1)OC2=O | inactive | inactive | inactive | inactive | inactive | inactive | – | – | – | –
15 | O=C(O)CC1CCC(c2ccc(NC(=O)c3nnc(Nc4ccc(F)c(F)c4)o3)cc2)CC1 (configuration not stated) | inactive | inactive | inactive | inactive | inactive | inactive | – | – | – | –
16 | O=C(OC1C=C(CO)C2C(OC3OC(CO)C(O)C(O)C3O)OC=CC12O)c1ccc(O)cc1 (configuration not stated) | inactive | inactive | inactive | 3.27 µM (active) | inactive | inactive | – | – | – | –
17 | C[C@@H](c1ccccc1)N(C(N)=NC#N)c1cccc2ncccc12 | inactive | inactive | inactive | inactive | inactive | inactive | – | – | – | –
18 | CC12CC(c3ccoc3)OC(=O)C1CCC1(C)C2CCC(O)C1(C)O (configuration not stated) | inactive | inactive | inactive | 16.5 µM (active) | inactive | inactive | – | – | – | –
19 | CC(=O)OC1CC2(C)C(CCC(C)C23Cc2c(O)cc4c(c2O3)CNC4=O)C(C)(C)C1O (configuration not stated) | inactive | inactive | inactive | inactive | inactive | inactive | – | – | – | –
20 | CCN(CCN(C)C)C(=O)CNCc1cc(C(N)=O)ccn1 | inactive | inactive | inactive | inactive | inactive | inactive | – | – | – | –
21 | O=C1C(Cl)=C(N2CCOCC2)C(=O)N1c1ccc(Cl)c(Cl)c1 | inactive | inactive | inactive | inactive | inactive | inactive | – | – | – | –

Row | SMILES | Potency [1] | Potency [2] | Potency [3] | Potency [4] | Potency [5] | Potency [6] | activity change, negative = inhibition [3] | activity change, negative = thiol reactive [4] | activity, negative = inhibition [5] | redox activity (% of DA3003) [6]
22 | CCCN(CCN1CCN(c2ccccc2OC)CC1)C1CCc2ncsc2C1 (configuration not stated) | inactive | inactive | inactive | inactive | inactive | inactive | – | – | – | –
23 | Cc1cccc(NC(=O)CN2CCC(c3ccccn3)CC2)c1 | inactive | inactive | inactive | inactive | inactive | inactive | – | – | – | –
24 | N#Cc1cc(-c2n[nH]c(-c3ccncc3)n2)ccn1 | inactive | inactive | inactive | inactive | inactive | inactive | – | – | – | –
25 | COc1cc(/C=C/C(=O)OCC2OC(OC3(CO)OC(CO)C(O)C3O)C(O)C(O)C2O)ccc1O (configuration not stated) | inactive | inactive | inactive | inactive | inactive | inactive | – | – | – | –
26 | O=C(CCCCC1CCCCC1)N1CCC(c2cnc[nH]2)CC1 | inactive | inactive | inactive | inactive | inactive | inactive | – | – | – | –
27 | Cn1cc(-c2c[nH]c3ncnc(N4CCOCC4)c23)cn1 | inactive | inactive | inactive | inactive | inactive | inactive | – | – | – | –
28 | C[C@H]1CC[C@@]2(OC1)O[C@H]1CC3C4CC[C@H]5C[C@@H](O[C@@H]6O[C@H](CO)[C@H](O[C@@H]7O[C@H](CO)[C@@H](O)[C@H](O[C@@H]8OC[C@@H](O)[C@H](O)[C@H]8O)[C@H]7O[C@@H]7O[C@H](CO)[C@@H](O)[C@H](O)[C@H]7O)[C@H](O)[C@H]6O)[C@H](O)C[C@]5(C)C4=CC(=O)[C@]3(C)[C@H]1[C@@H]2C (some centres not stated) | inactive | inactive | – | – | – | – | 4.7% [at 11.6 µM] | 203% [at 11.5 µM] | 0% [at 11.6 µM] | 3.4% [at 11.5 µM]
29 | CCCC/C=C\CCCCCc1cc(=O)c2ccccc2n1C | inactive | inactive | inactive | inactive | inactive | inactive | – | – | – | –
30 | C[C@H]1[C@H](C)CC[C@]2(C(=O)O)CC[C@]3(C(=O)O)C(=CCC4[C@@]5(C)CC[C@H](O[C@@H]6O[C@@H](C)[C@H](O)[C@@H](O)[C@H]6O)C(C)(C)C5CC[C@]43C)[C@H]12 (some centres not stated) | inactive | inactive | inactive | inactive | inactive | inactive | – | – | – | –
31 | CC1(C(=O)O)CCCC2(C)C3CC4C5CC3(CCC12)CC45C (configuration not stated) | inactive | inactive | inactive | inactive | inactive | inactive | – | – | – | –
32 | C=C1CC/C=C(/CO)C(=O)C[C@@H]2[C@@H]1C[C@@]2(C)COC(C)=O | inactive | inactive | inactive | 11.9 µM (active) | inactive | inactive | – | – | – | –
33 | C=CC(C)(O)C1CC2C3(C)CCCC(C)(C)C3C(O)C(O)C2(C)O1 (configuration not stated) | inactive | inactive | inactive | inactive | inactive | inactive | – | – | – | –
34 | Cn1cc(Nc2cnccc2C(=O)O)c2cccnc21 | inactive | inactive | inactive | inactive | inactive | inactive | – | – | – | –
35 | O=C(/C=C/c1ccc(O)cc1)OC[C@H]1O[C@@H](O/C(=C\c2ccccc2)C(=O)O)[C@H](O)[C@@H](O)[C@@H]1O | inactive | inactive | inactive | inactive | inactive | inactive | – | – | – | –
36 | N[C@@H](CCNCc1ccc(Cl)cc1)C(=O)N1CCCCC1 | inactive | inactive | inactive | inactive | inactive | inactive | – | – | – | –
37 | CC1(C)C[C@@H]2[C@H](C1)[C@@]1(C)C[C@]13C(O)OC[C@]3(O)[C@H]2O (some centres not stated) | inactive | inactive | inactive | inactive | inactive | inactive | – | – | – | –
38 | Cc1oc(S(=O)(=O)N2CCCCC2)cc1NC(=O)Nc1ccccc1 | inactive | inactive | inactive | inactive | inactive | inactive | – | – | – | –
39 | COC(=O)/C=C/c1ccc(O[C@@H]2O[C@H](CO)[C@@H](O)[C@H](O)[C@H]2O)cc1 | inactive | inactive | inactive | inactive | inactive | inactive | – | – | – | –
40 | CCC(C)C1NC(=O)C2CCCN2C(=O)C(CC(O)CO)OC(=O)CCNC(=O)C(C)N(C)C(=O)C(C(C)C)N(C)C1=O (configuration not stated) (cyclo([X13]PI[NMeV][NMeA][βAla]); configuration not given here) | inactive | inactive | inactive | inactive | inactive | inactive | – | – | – | –
41 | c1cc(-c2cc(C3CCNCC3)[nH]n2)ccn1 | inactive | inactive | inactive | inactive | inactive | inactive | – | – | – | –
42 | CC1OC(OC2C(OC3C(O[C@H]4CC[C@@]5(C)C(CC[C@]6(C)C5CC=C5C7CC(C)(C)CC(O)[C@]7(C)CC[C@]56C)C4(C)C)OC(C(=O)O)C(O)C3O)OCC(O)C2O)C(O)C(O)C1O (some centres not stated) | inactive | inactive | – | – | – | – | 4.47% [at 11.6 µM] | 167% [at 11.5 µM] | 4.85% [at 11.6 µM] | 9.66% [at 11.5 µM]
